Source: PubChem BioAssay (NCATS)
Where “and” joins values, the source holds several entries; their conditions need not be identical. Equal entries are not always repeated. Inconclusive results are not listed. Where a call stands in place of a potency, no number is given. Calls of active or inactive are those of the source. Calls come from the whole dose curve; as a rule, active = well fitted curve in the direction sought with a large enough effect; inconclusive = small, poorly fitted or top-dose-only effect, or another doubt; inactive = no such curve, though single readings can be large; an effect the other way counts as inactive or inconclusive.

Assay: qHTS of pediatric cancer cell lines to identify multiple opportunities for drug repurposing: Primary screen for LAN-5 cells (AID 1347100)
Conditions: LAN-5 neuroblastoma viability, CellTiter-Glo luminescence, 48 h; series mostly up to 46 µM
How it was run: (§1)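 Viability after 48 h compound treatment at 37C, 500-1,000 cells/well, read as ATP luminescence with CellTiter-Glo. Primary screens used 11-point (MIPE, 0.78 nM-46 µM) or 8-point (NPC, 0.59 nM-46 µM) final concentrations; follow-up screens used 11-point dilutions.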
Potency is the fitted concentration of half-maximal effect.

Compound	Potency
Cc1cc2c(C(C)C)c(O)c(O)c(C=O)c2c(O)c1-c1c(C)cc2c(C(C)C)c(O)c(O)c(C=O)c2c1O	3.35 µM (active) and 11.8 µM (active)
NS(=O)(=O)c1cc2c(cc1Cl)NC=NS2(=O)=O	inactive
CC1(C)SCCN(S(=O)(=O)c2ccc(OCC#CCO)cc2)[C@@H]1C(=O)NO	inactive
CC(C)NCC(O)COc1ccc(COCCOC(C)C)cc1 (centres undefined)	inactive
Oc1ccc(C2CNCCc3c2cc(O)c(O)c3Cl)cc1 (centres undefined)	inactive
CCc1ccc(CCOc2ccc(CC3SC(=O)NC3=O)cc2)nc1 (centres undefined)	inactive
O=c1n(CCCN2CCN(c3cccc(Cl)c3)CC2)nc2ccccn12	inactive
Cc1cnc(NC(=O)C2=C(O)c3ccccc3S(=O)(=O)N2C)s1	inactive
Nc1ccc(S(=O)(=O)Nc2ccnn2-c2ccccc2)cc1	inactive
NC(=O)c1cnccn1	inactive
CCCCNc1cc(C(=O)O)cc(S(N)(=O)=O)c1Oc1ccccc1	inactive
Cc1[nH]c(=O)c(C#N)cc1-c1ccc2nccn2c1	inactive
OC(CCN1CCCCC1)(c1ccccc1)C1CC2C=CC1C2 (centres undefined)	inactive
NC(=O)c1ccc(I)c([N+](=O)[O-])c1	inactive
CC(c1cc2ccccc2s1)N(O)C(N)=O (centres undefined)	inactive
O=C1CCC(N2C(=O)c3ccccc3C2=O)C(=O)N1 (centres undefined)	inactive
O=C(O)COCCN1CCN(C(c2ccccc2)c2ccc(Cl)cc2)CC1 (centres undefined)	inactive
Cc1ccc(-n2nc(C(C)(C)C)cc2NC(=O)Nc2ccc(OCCN3CCOCC3)c3ccccc23)cc1	inactive
CC(C)(Sc1ccc(CCN(CCCCC2CCCCC2)C(=O)NC2CCCCC2)cc1)C(=O)O	20.9 µM (active)
CC(C[N+](C)(C)C)OC(N)=O (centres undefined)	inactive
CS(=O)(=O)c1cccc(CNc2nc(Nc3ccc4c(c3)CCC(=O)N4)ncc2C(F)(F)F)c1	3.32 µM (active)
CC(=O)Oc1ccccc1C(=O)O	inactive
CC(C)(C)NCC(O)c1ccc(O)c(CO)c1 (centres undefined)	inactive
c1ccc([C@H]2CN3CCSC3=N2)cc1	inactive
CNC[C@H](O)c1cccc(O)c1	inactive

Assay: qHTS of pediatric cancer cell lines to identify multiple opportunities for drug repurposing: Primary screen for BT-12 cells (AID 1347101); note: nearly all actives have a fitted effect of over 25% in size
Conditions: BT-12 viability, CellTiter-Glo luminescence, 48 h; series mostly up to 57.3 µM
How it was run: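 Cells (500-1,000/well) rested 5 h, then received compounds for 48 h; metabolically active cells were measured by CellTiter-Glo luminescence. Final concentrations spanned up to 46 µM (MIPE, 11-point) or 0.59 nM-46 µM (NPC, 8-point) in primary screens, 11-point in follow-ups.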

Compound	Potency
Cc1cc2c(C(C)C)c(O)c(O)c(C=O)c2c(O)c1-c1c(C)cc2c(C(C)C)c(O)c(O)c(C=O)c2c1O	13.8 µM (active) and 19.3 µM (active)
NS(=O)(=O)c1cc2c(cc1Cl)NC=NS2(=O)=O	inactive
COc1cc2c(cc1OC)CN(CCc1ccc(NC(=O)c3cccc4c(=O)c5cccc(OC)c5[nH]c34)cc1)CC2	inactive
CC1(C)SCCN(S(=O)(=O)c2ccc(OCC#CCO)cc2)[C@@H]1C(=O)NO	inactive
CCCc1nc2c(C)cc(-c3nc4ccccc4n3C)cc2n1Cc1ccc(-c2ccccc2C(=O)O)cc1	inactive
CC(C)NCC(O)COc1ccc(COCCOC(C)C)cc1 (centres undefined)	inactive
NCCc1ccc(O)c(O)c1	inactive
Oc1ccc(C2CNCCc3c2cc(O)c(O)c3Cl)cc1 (centres undefined)	inactive
CCc1ccc(CCOc2ccc(CC3SC(=O)NC3=O)cc2)nc1 (centres undefined)	inactive
O=c1n(CCCN2CCN(c3cccc(Cl)c3)CC2)nc2ccccn12	inactive
Cc1cnc(NC(=O)C2=C(O)c3ccccc3S(=O)(=O)N2C)s1	inactive
Nc1ccc(S(=O)(=O)Nc2ccnn2-c2ccccc2)cc1	inactive
NC(=O)c1cnccn1	inactive
CCCCNc1cc(C(=O)O)cc(S(N)(=O)=O)c1Oc1ccccc1	inactive
Cc1ccccc1C(OCCN(C)C)c1ccccc1 (centres undefined)	inactive
Cc1[nH]c(=O)c(C#N)cc1-c1ccc2nccn2c1	inactive
OC(CCN1CCCCC1)(c1ccccc1)C1CC2C=CC1C2 (centres undefined)	inactive
NC(=O)c1ccc(I)c([N+](=O)[O-])c1	inactive
CC(c1cc2ccccc2s1)N(O)C(N)=O (centres undefined)	inactive
O=C1CCC(N2C(=O)c3ccccc3C2=O)C(=O)N1 (centres undefined)	inactive
O=C(O)COCCN1CCN(C(c2ccccc2)c2ccc(Cl)cc2)CC1 (centres undefined)	inactive
Clc1cccc(Cl)c1NC1=NCCN1	inactive
CC(C[N+](C)(C)C)OC(N)=O (centres undefined)	inactive
CC(=O)Oc1ccccc1C(=O)O	inactive
O=C(O)CCc1ccc(NCc2cccc(Oc3ccccc3)c2)cc1	inactive
CC(C)(C)NCC(O)c1ccc(O)c(CO)c1 (centres undefined)	inactive
c1ccc([C@H]2CN3CCSC3=N2)cc1	inactive
C[C@]12CCC(=O)C=C1CC[C@@H]1[C@@H]2[C@@H](O)C[C@@]2(C)[C@H]1CC[C@]2(O)C(=O)CO	inactive
CNC[C@H](O)c1cccc(O)c1	inactive
N[C@@H]1CONC1=O	inactive

Assay: qHTS of pediatric cancer cell lines to identify multiple opportunities for drug repurposing: Primary screen for Rh18 cells (AID 1347102); note: nearly all actives have a fitted effect of over 65% in size
Conditions: Rh18 rhabdomyosarcoma viability, CellTiter-Glo luminescence, 48 h; series mostly up to 46 µM
How it was run: as §1

Compound	Potency
Cc1cc2c(C(C)C)c(O)c(O)c(C=O)c2c(O)c1-c1c(C)cc2c(C(C)C)c(O)c(O)c(C=O)c2c1O	23.5 µM (active)
NS(=O)(=O)c1cc2c(cc1Cl)NC=NS2(=O)=O	inactive
COc1cc2c(cc1OC)CN(CCc1ccc(NC(=O)c3cccc4c(=O)c5cccc(OC)c5[nH]c34)cc1)CC2	inactive
CC1(C)SCCN(S(=O)(=O)c2ccc(OCC#CCO)cc2)[C@@H]1C(=O)NO	inactive
CCCc1nc2c(C)cc(-c3nc4ccccc4n3C)cc2n1Cc1ccc(-c2ccccc2C(=O)O)cc1	inactive
CC(C)NCC(O)COc1ccc(COCCOC(C)C)cc1 (centres undefined)	inactive
NCCc1ccc(O)c(O)c1	inactive
Oc1ccc(C2CNCCc3c2cc(O)c(O)c3Cl)cc1 (centres undefined)	inactive
CCC(C)n1ncn(-c2ccc(N3CCN(c4ccc(OC[C@H]5CO[C@](Cn6cncn6)(c6ccc(Cl)cc6Cl)O5)cc4)CC3)cc2)c1=O (some centres undefined)	inactive
CCc1ccc(CCOc2ccc(CC3SC(=O)NC3=O)cc2)nc1 (centres undefined)	inactive
O=c1n(CCCN2CCN(c3cccc(Cl)c3)CC2)nc2ccccn12	inactive
CNC(=O)c1ccc(N2C(=S)N(c3ccc(C#N)c(C(F)(F)F)c3)C(=O)C2(C)C)cc1F	inactive
Cc1cnc(NC(=O)C2=C(O)c3ccccc3S(=O)(=O)N2C)s1	inactive
Nc1ccc(S(=O)(=O)Nc2ccnn2-c2ccccc2)cc1	inactive
NC(=O)c1cnccn1	inactive
CCCCNc1cc(C(=O)O)cc(S(N)(=O)=O)c1Oc1ccccc1	inactive
Cc1ccccc1C(OCCN(C)C)c1ccccc1 (centres undefined)	inactive

Compound	Potency
Cc1[nH]c(=O)c(C#N)cc1-c1ccc2nccn2c1	inactive
OC(CCN1CCCCC1)(c1ccccc1)C1CC2C=CC1C2 (centres undefined)	inactive
NC(=O)c1ccc(I)c([N+](=O)[O-])c1	inactive
CC(c1cc2ccccc2s1)N(O)C(N)=O (centres undefined)	inactive
O=C1CCC(N2C(=O)c3ccccc3C2=O)C(=O)N1 (centres undefined)	inactive
O=C(O)COCCN1CCN(C(c2ccccc2)c2ccc(Cl)cc2)CC1 (centres undefined)	inactive
Cc1ccc(-n2nc(C(C)(C)C)cc2NC(=O)Nc2ccc(OCCN3CCOCC3)c3ccccc23)cc1	inactive
CC(C)(Sc1ccc(CCN(CCCCC2CCCCC2)C(=O)NC2CCCCC2)cc1)C(=O)O	inactive
Clc1cccc(Cl)c1NC1=NCCN1	inactive
CC(C[N+](C)(C)C)OC(N)=O (centres undefined)	inactive
CC(=O)Oc1ccccc1C(=O)O	inactive
O=C(O)CCc1ccc(NCc2cccc(Oc3ccccc3)c2)cc1	inactive
CC(C)(C)NCC(O)c1ccc(O)c(CO)c1 (centres undefined)	inactive
c1ccc([C@H]2CN3CCSC3=N2)cc1	inactive
C[C@]12CCC(=O)C=C1CC[C@@H]1[C@@H]2[C@@H](O)C[C@@]2(C)[C@H]1CC[C@]2(O)C(=O)CO	inactive
CNC[C@H](O)c1cccc(O)c1	inactive
N[C@@H]1CONC1=O	inactive
